Only some compounds are listed: those with a hit (about 3.6% of all), similar ones and a draw of the others.
Nrf2 block: Nrf2 pathway inhibition. A549 ARE-Fluc reporter, luciferase luminescence, 18-24 h. Potency, µM (series often up to 46 µM), without a hit: at the highest dose activity change, negative = inhibition, usual class: inhibitors. hit rate 2.1% among 360,000. AID 504444; note: % is set by controls: 0 for no effect and ±100 for the full control effect; nearly all actives have a fitted effect of over 60% in size
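Nrf2 function is reported as luminescence of an ARE-controlled luciferase in A549 cells. Compounds were tested at several concentrations, and a CellTiter-Fluor read on the same wells flagged cytotoxicity.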
A549 tox: A549 cytotoxicity, counter-screen for Nrf2 inhibitors; A549 ARE-Fluc cells, CellTiter-Fluor viability, 18-24 h; Potency, µM (doses to about 46 µM), inactives show top-dose activity change, negative = cytotoxicity, actives largely listed as inhibitors; hit rate 0.16% among 390,000; AID 504648; note: % is set by controls: 0 for no effect and ±100 for the full control effect
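Cytotoxicity counterscreen: CellTiter-Fluor fluorescence was measured in A549 ARE_Fluc cells after 18-24 h of compound exposure in a concentration series. The subsequent BugLite luminescent read reports ARE-luciferase activity.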
TGFb inhibitor: inhibitors of TGF-b signaling | hit rate 1.2% among 410,000 | AID 588855 | HepG2 CAGA-GFP TGF-b/SMAD3 reporter, GFP fluorescence, 18 h; TGF-beta stimulated, 500 pg/mL final | Potency, µM (titrated, usually from 46.1 µM), inactives show at the highest dose activity, negative = inhibition, actives largely listed as inhibitors; note: % is set by controls: 0 for no effect and ±100 for the full control effect; nearly all actives have a fitted effect of over 65% in size
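HEPG2 CAGA-GFP reporter cells (1000/well, DMEM with 1% FBS) received compounds, then recombinant TGF-beta at 500 pg/mL final for 18 hours at 37 degrees C. Per-cell GFP summed per well was normalised to unstimulated and stimulated DMSO controls before curve fitting.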
HepG2 tox: kills HepG2 cells in TGF-b inhibitor counter-screen | HepG2 CAGA-GFP viability, ATP luminescence, 18 h | Potency, µM (highest dose often 46.1 µM), for the others: top-dose activity change, negative = cytotoxicity, most hits filed as cytotoxic | hit rate 0.76% among 410,000
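HepG2 CAGA-GFP cells (1000/well, DMEM with 1% FBS) received compound, then TGF-beta at 500 pg/mL final, and were incubated 18 hours at 37 degrees C. Viability was read by CellTiter-Glo luminescence. Media-only wells were set as complete cell-killing and DMSO as no toxicity.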
Nrf2 ARE act: activates Nrf2 signaling; AREc32 ARE-luciferase reporter (MCF7-derived line), luminescence, 24 h; Potency, µM (top dose mostly 46.1 µM), for the others: at the top dose activation, hits mostly activators; hit rate 0.31% among 410,000; AID 624171; note: % of control where 0% means no effect; nearly all actives have a fitted effect of over 65% in size
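For detection, Steady-Glo was added and plates sat 30 min at RT; before that, AREc32_Fluc cells grown overnight in OPTI-MEM/5% FBS had been treated with 23 nL compound for 24 hr at 37 deg C.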
Numbers without * were called inactive. Calls come from the whole dose curve; as a rule, active = well fitted curve in the direction sought with a large enough effect; inconclusive = small, poorly fitted or top-dose-only effect, or another doubt; inactive = no such curve, though single readings can be large; an effect the other way counts as inactive or inconclusive. Potency is the fitted concentration of half-maximal effect.

What do the screens show for `CCOC(=O)[C@@H]1[C@H]2COc3cc(OC)ccc3[C@H]2N2C(=O)N(c3ccc(C(F)(F)F)cc3)C(=O)[C@]12C`?
Nrf2 block: 21µM*; A549 tox: -23%; TGFb inhibitor: inconclusive; HepG2 tox: -52%; Nrf2 ARE act: 0%

How did Cc1ccc2[nH]c3c(NCc4ccccc4)ncnc3c2c1 do in these assays?
Nrf2 block: 5.2µM*; A549 tox: 18µM*; TGFb inhibitor: inconclusive; HepG2 tox: -12%; Nrf2 ARE act: 4%

What do the screens show for `CCOC(=O)c1ccc(N2C(=O)c3n[nH]c(-c4ccco4)c3C2c2ccc(C)cc2)cc1` (stereo unspecified)?
Nrf2 block: inconclusive; A549 tox: -24%; TGFb inhibitor: inconclusive; HepG2 tox: 16µM*; Nrf2 ARE act: -3%

How did COCCn1c(C)cc(C(=O)COC(=O)c2ccccc2Br)c1C do in these assays?
Nrf2 block: inconclusive; A549 tox: -3%; TGFb inhibitor: 12%; HepG2 tox: 2%; Nrf2 ARE act: -1%

What do the screens show for `c1ccc(Cc2nnc(N3CCCCC3)c3ccccc23)cc1`?
Nrf2 block: 18µM*; A549 tox: inconclusive; TGFb inhibitor: 2%; HepG2 tox: -2%; Nrf2 ARE act: 2%

What do the screens show for `OC(COc1cccc2ccccc12)CN1CCN(c2ccc(Cl)cc2)CC1` (stereo unspecified)?
Nrf2 block: 7%; A549 tox: 2%; TGFb inhibitor: 16µM*; HepG2 tox: -94%; Nrf2 ARE act: 7%

How did O=C(NC(c1ccc(F)cc1)c1ccc2ccccc2n1)C1CCN(CCOc2ccc(Cl)cc2)CC1 (stereo unspecified) do in these assays?
TGFb inhibitor: 16µM*; HepG2 tox: -94%; Nrf2 ARE act: -3%

What do the screens show for `O=C(NCc1cccnc1)c1ccc(COc2ccccc2Br)o1`?
Nrf2 block: -4%; A549 tox: -1%; TGFb inhibitor: -19%; HepG2 tox: -21%; Nrf2 ARE act: 3%

Results for CC(=O)Nc1ccc(NS(=O)(=O)c2cc([N+](=O)[O-])ccc2C)cc1 ?
Nrf2 block: 18%; A549 tox: 3%; TGFb inhibitor: -7%; HepG2 tox: -2%; Nrf2 ARE act: 0%

How did Cc1ccc(S(=O)(=O)N2CCCC2)cc1C(=O)NCc1ccccn1 do in these assays?
Nrf2 block: -14%; A549 tox: 1%; TGFb inhibitor: -17%; HepG2 tox: -15%; Nrf2 ARE act: 0%

What do the screens show for `O=S(=O)(c1ccccc1C(F)(F)F)N1CCN(S(=O)(=O)c2ccccc2C(F)(F)F)CC1`?
Nrf2 block: 8%; A549 tox: 5%; TGFb inhibitor: -2%; HepG2 tox: 1%; Nrf2 ARE act: -1%

Results for O=C(Cc1ccccc1)N/N=C/c1cc(Br)c(Br)o1 ?
A549 tox: -13%; TGFb inhibitor: -2%; HepG2 tox: -1%; Nrf2 ARE act: 2%

How did CCN(Cc1ccccc1)S(=O)(=O)c1cc(C(=O)Nc2cc(Cl)cc(Cl)c2)ccc1F do in these assays?
A549 tox: inconclusive; TGFb inhibitor: 5µM*; HepG2 tox: -37%; Nrf2 ARE act: 0%

Results for Cc1cc(Br)cn2c(Cc3ccccc3)c(-c3ccco3)nc12 ?
TGFb inhibitor: -29%; HepG2 tox: -2%; Nrf2 ARE act: 10µM*

What do the screens show for `CCc1ccc(C2NC(=O)c3[nH]nc(-c4cccc(OC)c4)c32)cc1` (stereo unspecified)?
Nrf2 block: 7.3µM*; A549 tox: -9%; TGFb inhibitor: inconclusive; HepG2 tox: -54%; Nrf2 ARE act: 5%

What do the screens show for `CC(C)N=C(N)N=C(N)Nc1ccc(Cl)cc1`?
Nrf2 block: 1%; A549 tox: -4%; TGFb inhibitor: -3%; HepG2 tox: -45%; Nrf2 ARE act: 7%

Results for CCc1ccc(NC(=O)CSC2=C(C#N)C(c3ccc4c(c3)OCO4)CC(=O)N2)cc1 (stereo unspecified) ?
Nrf2 block: inconclusive; A549 tox: inconclusive; TGFb inhibitor: inconclusive; HepG2 tox: -12%; Nrf2 ARE act: 4%

Results for COC(=O)C(Cc1ccccc1)NC(=O)C(CC(C)C)NC(=O)OC(C)(C)C (stereo unspecified) ?
Nrf2 block: -6%; A549 tox: -2%; TGFb inhibitor: -38%; HepG2 tox: -10%; Nrf2 ARE act: 0%

How did COc1ccccc1C(=O)NCCC(=O)Nc1ccc(S(=O)(=O)N2CCCC(C)C2)cc1 (stereo unspecified) do in these assays?
Nrf2 block: inconclusive; A549 tox: -10%; TGFb inhibitor: -5%; HepG2 tox: 1%; Nrf2 ARE act: -1%

What do the screens show for `CN(C[C@H](Cc1ccccc1)N(C[C@@H](CC1CCCCC1)N(CCc1ccccc1)N=O)N=O)N=O`?
Nrf2 block: -20%; A549 tox: -1%; TGFb inhibitor: inconclusive; HepG2 tox: 3%; Nrf2 ARE act: 0%

How did CCOC(=O)c1cccc(NC(=O)Cn2c(=O)c3cccn3c3ccccc32)c1 do in these assays?
Nrf2 block: 12µM*; A549 tox: 0%; TGFb inhibitor: -14%; HepG2 tox: 5%; Nrf2 ARE act: 7%

What do the screens show for `O=C(c1cc(F)ccc1F)C1CCCN(C(=O)c2cccs2)C1` (stereo unspecified)?
Nrf2 block: 17%; A549 tox: 3%; TGFb inhibitor: 4%; HepG2 tox: 7%; Nrf2 ARE act: 0%

What do the screens show for `O=C1C=C(Nc2ccccc2C(=O)O)c2ccccc2C1=O`?
Nrf2 block: 3%; A549 tox: inconclusive; TGFb inhibitor: inconclusive; HepG2 tox: 16µM*; Nrf2 ARE act: -1%

How did CCOC(=O)C1=CC[C@]2(C)c3c(c4ccccc4n3C)C(=O)C1N2C do in these assays?
Nrf2 block: 14%; A549 tox: -1%; TGFb inhibitor: -2%; HepG2 tox: 4%; Nrf2 ARE act: 0%

How did Cc1ccc(C(=O)N/N=C\c2ccc(-c3ccc(Cl)c(Cl)c3)o2)cn1 do in these assays?
Nrf2 block: 18µM*; A549 tox: -17%; TGFb inhibitor: 11µM*; HepG2 tox: -96%; Nrf2 ARE act: -3%

How did O=C(Nc1ccc(F)c(Cl)c1)c1cc(C2CCCCN2C(=O)c2ccc(Cl)cc2)on1 (stereo unspecified) do in these assays?
TGFb inhibitor: -12%; HepG2 tox: -1%; Nrf2 ARE act: 3%

How did Cc1ccc(CNC(=O)COC(=O)c2cc(C)oc2C)cc1 do in these assays?
Nrf2 block: 7%; A549 tox: 1%; TGFb inhibitor: -1%; HepG2 tox: -50%; Nrf2 ARE act: 0%

How did CS(=O)(=O)c1ccc(C(=O)OCC(=O)N2CC(=O)Nc3ccccc32)cc1[N+](=O)[O-] do in these assays?
Nrf2 block: -2%; A549 tox: -8%; TGFb inhibitor: 0%; HepG2 tox: 2%

Results for Cc1nc(NC(=O)c2ccco2)sc1C(=O)O ?
Nrf2 block: inconclusive; A549 tox: 1%; TGFb inhibitor: 1%; HepG2 tox: 5µM*; Nrf2 ARE act: 2%
